The sequences below were run on VDR:RXRa (NR concentration 270 nM, RXRa partner concentration 90 nM) (assay: PBM binding z-score (relative to random genomic background probes); higher = stronger binding; sequences stand for … in GC…GCGATTGACAGCGTAGAATGAAGG).
Procedure: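 Protein-binding microarray (Agilent 4x180K custom design, double-stranded 60-nt probes: 5' GC cap, 34-nt variable region, 24-nt constant primer region; full probe sequence given). Purified or IVT nuclear receptor:RXRα heterodimers (3:1 NR:RXRα, mostly 270:90 nM) or homodimers were incubated for 1 h in PBS with 2% milk and no ligand, then detected with Alexa488 antibodies. Fluorescence from o1-orientation probes (~5 replicates averaged) was converted to z-scores against 500 random hg19 background probes. Variable regions are seed direct-repeat (DR0–DR5) sites, all their single-nucleotide variants and half-site ablations.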
CTATGTAGGTTAAGGGGGTCACTCAGTTTGAAAG showed a PBM binding z-score of 7.21. TCGAGTAGGTTACGGGGGCATTCAAGGATGAAGA was tested, and the PBM binding z-score was 3.74. In the case of TTACAAAGGTGAGCTGAGGTCGTTGATCCAACTC, the PBM binding z-score is reported as 5.58. For CCTACTGGGCCAAAGGACATTGATTCCAATGCTC, the PBM binding z-score was -0.439. CGAACTAGGTCATAGGACAGTGAAAGGCGACGTA gave a PBM binding z-score of 1.47. Work on CCTACTGGGCCAAGGTCTTTGATCAGTCAAAGCA yielded a PBM binding z-score of -0.509. CGAACTAGGTCAAAGGAGAGTGAAAGGCGACGTA showed a PBM binding z-score of 0.961. In the case of TCGAGTAGGTTACGGCGGCATTCAGGGATGAAGA, the PBM binding z-score is reported as -0.251. With CTATGTAGGTTAATGGGGTCATTCAGTTTGAAAG the PBM binding z-score was 7.83. Sequence CAAACTAGGTCACGAAAGGTCAAAGTTGAATGAC has a PBM binding z-score of 6.81. Work on CCGAGTAGGTTACGAGGGGGGATTCAGTGCGAAT yielded a PBM binding z-score of 3.17. For CAAACTAGGTCAAAGGTCAAAGTTGAGCCAACCA, the PBM binding z-score was 6.85. CCTGCTAGGTCAATGGTCAGCTCAAGCAGCTCGC showed a PBM binding z-score of 0.923. Work on CAAACTAGGTCAAGGTCAAAGTAGGTTTGTGCCA yielded a PBM binding z-score of 5.54. For CCTTACGGTTCACTGACAGGTTATAGCATTTGGA, the PBM binding z-score was 2.6. Work on CGAACTAGGTCAAAGGACAGTGCAAGGCGACGTA yielded a PBM binding z-score of 1.68. Sequence GATACAGAGTCAGCTAGAGGCCAGAGTATGGAAA has a PBM binding z-score of -0.601. ATATGTAGGTTAGGGTCATTGAGAAAGTAGGGAA was tested, and the PBM binding z-score was 4.27. CGAACTAGGTCACCAGGAGAGTGAAGAGGTTGGA gave a PBM binding z-score of 1.71. In the case of ATAGGTAGGTTAGGGTCATTCAGAAAGTAGGGAA, the PBM binding z-score is reported as 5.05. CCTACTGGGGCACGAAAGGTCATTGATTCAGTGA was tested, and the PBM binding z-score was 4.61. For CGAACTAGGTCAAAGGACAGTGACAGGCGACGTA, the PBM binding z-score was 1.47. CAAACTAGGTCACGAAAGGTCAACGTCGAATGAC was tested, and the PBM binding z-score was 6.9. Work on GATACAGGGTCAAGGCCAGAATACGCGTATTGAT yielded a PBM binding z-score of 4.05. ATCGAAAGGTCGAGTTGAGTATAGAGAAAGGGAA showed a PBM binding z-score of 3.04. Work on ATATGTAGGTTAGGCTCATTCAGAAAGTAGGGAA yielded a PBM binding z-score of -0.124. Work on ACTAACAGGCCAAGGGTCACTCAAGATTAGTCCG yielded a PBM binding z-score of 3.07. Work on AATACAGGGTCACTAGGTCAGAGTAGGTACGAAT yielded a PBM binding z-score of 5.25. With CGAACTAGGTCACCAGGACAGTAAAGAGGTTGGA the PBM binding z-score was 2.05. TAGCCTAGGTGATTGGGCCAGTATAGTACGCATC showed a PBM binding z-score of -0.57. CGAACCAGGTCACCAGGACAGTGAAGAGGTTGGA gave a PBM binding z-score of 3.17. Sequence TCTCGGAGGACACGAAAGGTCTGAGCTCGACATC has a PBM binding z-score of 0.182. Sequence CGTCCAAGGTCACCAGGTCAGTGAAAGCGACGTG has a PBM binding z-score of 5.3. Work on TCATATAGGTAAAAGGTCAAAGTCGGTGTGGTAA yielded a PBM binding z-score of 5.3. For CGAACTAGTTCACCAGGACAGTGAAGAGGTTGGA, the PBM binding z-score was 0.879. With GATACAGGGTCAATGCCAGAGTACGCGTATTGAT the PBM binding z-score was 3.93. CCTACTGGGCGACGAAAGGTCATTGATTCAGTGA gave a PBM binding z-score of 3.36. ATATGTAGGTTAGGGTCATTCAGAAAGTAGGGAA gave a PBM binding z-score of 4.7. CAAACTAGGTCAAAGGTCAAAATCGAGCCAACCA was tested, and the PBM binding z-score was 6.43. Sequence GCTGCTAGGTCAACTGATGGTCAGCTAAAGCTCG has a PBM binding z-score of 1.47.
